Source: PubChem
GC-A act: GC-A (human) enzyme activation; AID 1671463; HEK293 GC-A cells, cGMP TR-FRET, EC30 ANP; 0% at EC30 ANP, 100% saturating ANP; activation, % at 10 µM; P16066; 370,000 compounds, 0.14% hits; in the data active = activation above about 40%
GC-B act: GC-B (human) receptor activation | HEK293-GC-B cells, CNP EC30, cGMP TR-FRET; 0% at EC30 CNP, 100% saturating CNP | activation, % at 10 µM | 370,000 compounds, 0.11% hits | P20594;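 active = activation at 10 µM reaching about 35% in either raw or pattern-adjusted values, limit read from the data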
PfM18AAP inh-1: blocks P. falciparum M18 aspartyl aminopeptidase. recombinant PfM18AAP, H-Glu-NHMec fluorogenic cleavage. inhibition, % at 7.35 µM. 290,000 compounds, 1.2% hits. AID 1822;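 active = inhibition above the campaign mean inhibition over all tested compounds plus 3 SD, cut at about 28% in these data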;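 also: 0% = plate median of test compound wells and 100% = 2 mM ZnCl2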
Rce1 inhib: yeast Ras-converting enzyme inhibition | Q03530 | yeast membranes, quenched prenylated peptide cleavage fluorescence | calls only | 290,000 compounds, 0.27% hits | AID 2563;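 active = fall in fluorescence gain of 50% or more versus controls, with final raw signal at or below 3038400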;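 also: plate controls were neutral control wells for no effect and wells lacking membranes for full effect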
PLC-beta3 inh: inhibitors of human phospholipase C beta3; 370,000 compounds, 0.18% hits; Q01970; Purified PLC-beta3, fluorogenic substrate, fluorescence; AID 720704; inhibition, % at 12.2 µM; in the data active = inhibition above about 11%;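 also: 0% = median of compound wells on plate and 100% = full blocker control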
PLCg1 inh: inhibitors of human phospholipase C gamma1; P19174; purified PLC-gamma1, fluorogenic substrate, fluorescence; inhibition, % at 12.2 µM; 370,000 compounds, 0.84% hits; in the data active = inhibition above about 9.5%
PfM18AAP inh-2: confirmation of Plasmodium falciparum M18 aspartyl aminopeptidase inhibitors; shares compounds with PfM18AAP inh-1; recombinant PfM18AAP, H-Glu-NHMec fluorogenic cleavage; inhibition, % at 7.35 µM; 2,400 compounds, 28% hits;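 active = mean inhibition over replicate wells above the hit cutoff set for the earlier primary screen, cut at about 29% in these data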;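 also: 0% = median of test compound wells and 100% = 2 mM ZnCl2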
CTSL1 confirm: counter-screen for PFM18AAP inhibitors: confirmation of human cathepsin L inhibitors. shares compounds with PfM18AAP inh-1. purified cathepsin L1, Z-Leu-Arg-MCA fluorescence. inhibition, % at 5.96 µM. 2,400 tested, under 10 active;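 active = average inhibition across replicates above the hit cutoff set in the earlier primary screen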;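 also: 0% = median of test compound wells and 100% = Z-Phe-Ala-diazomethylketone 1 µM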
* = called active by the depositor; i = inactive; / = no result given; ! = not confirmed by another sample. In the library only some 2.2% were active in any assay of this set; here they are far more common.

SMILES | GC-A act | GC-B act | PfM18AAP inh-1 | Rce1 inhib | PLC-beta3 inh | PLCg1 inh | PfM18AAP inh-2 | CTSL1 confirm
O=C(Nn1cnnc1)c1csc2ccccc12 | -5 | 2 | 72* | i | 4 | 0 | 73* | -5
Cc1ccc(C)c(NC(=O)CN(C)C(=O)Cc2ccc(Cl)cc2Cl)c1 | -9 | -2 | -5 | i | -6 | -3 | / | /
COc1ccc(C(CC(=O)c2ccccc2)C2CCCCC2=O)cc1 (stereo not drawn) | -32 | -22 | 0 | i | 3 | -17 | / | /
COc1ccc(C(CCOC(=O)Oc2ccccc2)c2cc(OC)c(OC)c(OC)c2)cc1 (stereo not drawn) | 1 | 4 | / | / | 1 | -2 | / | /
Oc1ccc(NCc2ccc(OCc3ccccc3)cc2)cc1 | 8 | -6 | 46* | i | -170 | -122 | -29 | -2
CCCNC(=O)COC(=O)C1CCN(S(=O)(=O)c2ccc3c(c2)OCCO3)CC1 | 2 | -4 | / | i | 0 | 1 | / | /
CC(C)[C@H]1/C(=C/C2CC2)N2C(=O)C[C@H](c3cccc(C(F)(F)F)c3)N=C2N1Cc1ccc2c(c1)OCO2 | 1 | -3 | / | / | 1 | -1 | / | /
Nc1c(C(=O)Nc2ccc(Cl)cc2)sc2nc(N3CCOCC3)c3c(c12)CCCC3 | 28 | 9 | 42* | i | -434 | -308 | 0 | 0
CC(C)c1c(C(=O)N/N=C/c2ccco2)nnn1-c1nonc1N | 3 | -1 | 8 | i | -13 | 1 | / | /
O=C(Nc1nnc(Cc2ccc([N+](=O)[O-])cc2)s1)c1ccc2c(c1)OCO2 | 3 | -9 | 3 | i | -5 | 2 | / | /
CCCCn1c(O)c(/C=C2\C=Nc3ccccc32)c(=O)[nH]c1=O | -2 | -3 | 40* | i | -10 | 8 | 13 | 2
Cc1cc(C)c(S(=O)(=O)Nc2ccc(O)cc2)cc1C | / | / | -5 | i | / | / | / | /
CCc1nnc(NC(=O)CSc2nnc(-c3ccccc3O)o2)s1 | -3 | -8 | 34* | i | -71 | -62 | -17 | -3
c1cc2c(cc1NC1CCCCCC1)OCO2 | -2 | -3 | 53* | i | -22 | -9 | 28 | -2
O=C(NNc1ccccc1[N+](=O)[O-])Nc1ccc(F)cc1F | 1 | 3 | 40* | i | -13 | -3 | 27 | -3
O=C(NNS(=O)(=O)c1ccc(F)cc1)c1ccc2c(c1)OCO2 | 3 | 6 | 50* | i | -4 | -1 | 11 | 2
COC(=O)c1cc(-c2ccc3ccccc3c2)c(=O)n2c1CCC2 | 6 | -5 | / | / | -130 | -95 | / | /
COC(=O)[C@]12C[C@H](CC(=O)NCc3cccc(C(F)(F)F)c3)C(=O)N(Cc3ccc(Cl)cc3Cl)C1=C[C@H](C(C)(C)C)O[C@@H]2C | -3 | -2 | / | / | 0 | -2 | / | /
CC1(C)Cc2c(c(N3CCOCC3)nc3sc(C(=O)N4CCCCC4)c(N)c23)CO1 | 2 | 4 | 33* | i | -107 | -85 | -6 | 2
CC(NS(=O)(=O)c1ccccc1)C1COc2ccccc2O1 (stereo not drawn) | -1 | 0 | 2 | i | -3 | -1 | / | /
O=C1[C@@H]2Cc3c([nH]c4ccccc34)C(c3ccccc3)N2C(=O)CN1C1CCN(Cc2ccccc2)CC1 (stereo partly drawn) | 39 | 33 | 41* | i | 2 | 1 | -46 | 2
O=C(Cc1ccc2c(c1)OCCO2)c1c(O)cc(O)cc1O | 4 | 2 | 39* | i | -3 | -6 | 28 | 1
O=C(OC12CCCN(C1)/C(=C/c1ccncc1)C2)c1ccccc1 (stereo not drawn) | 0 | -1 | / | / | -4 | -2 | / | /
NNc1nc2cc3c(cc2s1)OCCO3 | 2 | 4 | 52* | i | -65 | -35 | 9 | -5
S=C(c1ccc(Br)cc1)N1CCN(Cc2ccccc2)CC1 | 2 | 2 | 42* | i | 2 | -2 | -1 | -1
SMILES | GC-A act | GC-B act | PfM18AAP inh-1 | Rce1 inhib | PLC-beta3 inh | PLCg1 inh | PfM18AAP inh-2 | CTSL1 confirm
CCCCNC(=O)NS(=O)(=O)c1ccc(NC(=O)CSc2ncnc3scc(-c4ccc(C)cc4)c23)cc1 | -1 | -7 | / | / | -5 | -2 | / | /
N#CCC[C@H]1CC[C@]2(CCCN(C(=O)c3ccco3)C2)O1 | 3 | -4 | / | / | 2 | 2 | / | /
NC(=O)/C(=C/c1ccco1)C(N)=S | 5 | 1 | 42* | i | -14 | -9 | -15 | -1
O=[N+]([O-])c1cc(C=Nc2cccc3c(O)cccc23)ccc1Cl | / | / | 39* | i | / | / | -29 | -2
N#CCC(=O)NNC(=S)Nc1ccccc1C(F)(F)F | 4 | -1 | 46* | i | -2 | 4 | -37 | 1
Cc1ccc(C(c2sc3ncnn3c2O)N2CCC(C)CC2)cc1 (stereo not drawn) | 0 | -3 | 56* | i | -3 | 3 | -24 | 0
Cc1ccc(S(=O)(=O)N2CCOCC2)cc1NC(=O)CN1CCN(c2ccc(O)cc2)CC1 | -3 | 4 | 34* | i | 1 | 1 | 8 | 0
COc1cc(C(c2c(C)[nH][nH]c2=O)c2c(C)[nH][nH]c2=O)cc(OC)c1OC | 1 | -2 | 35* | i | 3 | 2 | 6 | -2
CCOC(=O)[C@]12CCCC=C1N(CCCOC)C(=O)[C@@H]2CC(=O)N1CCSCC1 | 2 | 3 | / | / | 1 | 9 | / | /
O=c1nc(/C=C/c2ccc(O)c(O)c2)oc2ccccc12 | / | / | 63* | i | / | / | 56* | 2
CCC(C)(C)n1nnnc1CN(Cc1cc2cc(OC)c(OC)cc2[nH]c1=O)C1CCCC1 | 0 | -10 | 33* | i | i | -418 | 6 | 5
Cc1nnc(SCC(=O)NNC(=O)CC#N)[nH]c1=O | 0 | 3 | 43* | i | -2 | 0 | 28 | 4
NNc1ccc2c(C(F)(F)F)cc(C(F)(F)F)nc2n1 | -1 | 2 | 45* | i | -94 | -87 | 24 | -4
CN1CCCN(C(=O)CSc2nnc(-c3cccnc3)n2C2CCCCC2)CC1 | 5 | 3 | / | / | -3 | -2 | / | /
Oc1c(/C=N/c2ncn[nH]2)ccc2ccccc12 | 5 | 1 | 64* | i | 0 | 1 | 52* | -4
COc1ccc(C(=O)Nn2cnnc2)c(OC)c1 | 2 | 2 | 34* | i | 5 | 0 | 7 | 1
CCN(CC)c1ccc(NS(=O)(=O)c2ccc(-c3ccc(=O)[nH]n3)o2)c(C)c1 | -3 | 0 | 45* | i | -8 | 0 | 12 | -1
CCOC(=O)c1nnn2c1nc(N1CCCCC1)c1ccccc12 | 2 | 10 | -7 | i | -4 | 1 | / | /
CC(C)(C)C(=O)OC12CCCN(C1)/C(=C/c1cccnc1)C2 (stereo not drawn) | 1 | 3 | / | / | 2 | 6 | / | /
